Compounds with a hit are over-represented: about 21% of the library has one in this group of screens.
Pf growth 96h – inhibits malaria parasite growth, 96 h; hit rate 6.9% among 320,000; Potency, µM (titrated, usually from 28.7 µM), for inactives: at the top dose activity change, negative = inhibition, most hits filed as inhibitors; P. falciparum luciferase reporter growth, 96 h; note: potency is the fitted concentration of half-maximal effect; % is set by controls: 0 for no effect and ±100 for the full control effect
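P. falciparum expressing integrated firefly luciferase, in erythrocytes at 2% hematocrit, 0.05% parasitemia, incubated with compounds 96 h at 37 C, 5% CO2. Growth inhibition read as loss of luminescence; two-generation exposure targets delayed-death apicoplast inhibitors.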
HCV inh – HCV inhibition. hit rate 3.4% among 340,000. Potency, µM (titrated, usually from 41.8 µM), inactives show top-dose activity change, negative = inhibition, actives largely listed as inhibitors. Huh7.5.1 HCVcc-Cre infection, luciferase reporter, 44 h. AID 651820; note: potency is the fitted concentration of half-maximal effect; % is set by controls: 0 for no effect and ±100 for the full control effect
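Whole-lifecycle infectious HCVcc-Cre system; cells 1,000/well, compound then virus (~0.5 moi) added 4 h after plating, 44 h culture. Luciferase read 15 sec following 15 min substrate incubation, room temp.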
HCMV antiviral – human cytomegalovirus inhibition; HFF cells, HCMV-luciferase reporter, 72 h; stronger effect = lower value; hit rate 4.5% among 410,000; activity change, negative = inhibition, % at 57.5 µM; in the data active = activity change below about -60%; inconclusive = no clear call, values can overlap the other calls; inactive = above about -39%; note: % is set by controls: 0 for no effect and ±100 for the full control effect
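Two-dose cell screen: HFF monolayers treated with compounds and infected with luciferase-expressing HCMV at 1 PFU/cell, 72 h at 37C, then lysed for luciferase measurement.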
CHX counter – counter-screen hit for Shiga toxin inhibitors, cycloheximide. cell reporter, cycloheximide protein synthesis inhibition counterscreen. max response, %. hit rate 12% among 300,000. AID 2314; in the data active = max response mostly above about 13%, no sharp cut-off; inactive = mostly below about 14%; note: read at 38.3 µM for the half of the compounds with a filed dose; 0% is about no effect
Pf growth 48h – P. falciparum growth inhibition at 48 hours (one generation); Potency, µM (top dose mostly 28.7 µM), without a hit: at the highest dose activity change, negative = inhibition, most hits filed as inhibitors; P. falciparum luciferase growth in erythrocytes, 48 h; hit rate 5.9% among 310,000; note: potency is the fitted concentration of half-maximal effect; % is set by controls: 0 for no effect and ±100 for the full control effect
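Compounds are pin-transferred into medium, infected erythrocytes (2% hematocrit, 0.1% parasitemia final) are added, and plates sit one parasite generation at 37 C in 5% CO2. Detection reagent is then added and luminescence measured.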
Shiga toxin inh – blocks Shiga toxin action in Vero cells | Vero cells, Shiga toxin protein synthesis inhibition reporter | inhibition, % at 38.7 µM | hit rate 9.2% among 290,000 | AID 2315; in the data active = inhibition mostly above about 28%, no sharp cut-off; inactive = mostly below about 43%; note: 0% is about no effect
An asterisk follows results filed as active; ? = inconclusive; · = no result given; [ ] = another dose, or the depositor's remark. Unless noted, calls come from the whole dose curve; as a rule, active = well fitted inhibition curve with a large enough effect; inconclusive = small, poorly fitted or top-dose-only effect, or another doubt; inactive = no such curve, though single readings can be large or run the other way.

SMILES | Pf growth 96h | HCV inh | HCMV antiviral | CHX counter | Pf growth 48h | Shiga toxin inh
Cc1occc1-c1nnc(SCC(=O)c2ccc3c(c2)OCCO3)n1CC1CCCO1 (configuration not stated) | 9% | 1% | -19 | 23* | -14% | 40*
COCC(C)N1CCC(Oc2cccc(C(=O)NCCc3ccccc3)c2)CC1 (configuration not stated) | -17% | -4% | 54 | 59* | 53% | 107*
COc1ccccc1NC(=O)c1cc2cc3ccc(OC)c(Cl)c3nc2s1 | · | · | 12 | · | · | ·
CCCCC(=O)NNC(=S)NC(=O)c1ccc(C)cc1 | ? | -28% | -24 | 22 | ? | 49*
CCc1ccc(C(=O)NNc2ccc(Cl)cc2)cc1 | 49% | -7% | -26 | 48* | -10% | 59*
CCOC(=O)N1CCN(c2ccc(S(=O)(=O)N3CCOCC3)cc2[N+](=O)[O-])CC1 | ? | -6% | -11 | · | ? | ·
OC[C@@H]1CN(Cc2ccc(-c3ccccc3)cc2)C[C@H](n2cnc3c(Nc4ccccc4)ncnc32)O1 | · | · | -65* | · | · | ·
COc1ccccc1Cn1c(C2CC(=O)N(c3ccccc3OC)C2)nc2ccccc21 (configuration not stated) | · | · | -11 | · | · | ·
Cc1nc(Oc2ccccc2)c2oc3ccccc3c2n1 | 23% | ? | ? | -2 | · | -9
CCc1ccccc1N(C)C(=O)c1cc2c(=O)oc3ccccc3c2s1 | · | · | -9 | · | · | ·
Cc1ccc(S(=O)(=O)CCc2nc3ccccc3n2CCC#N)cc1 | · | ? | -81* | -2 | -20% | -6
O=C(c1cccc(S(=O)(=O)NCc2ccccc2)c1)N1CCN(c2ccccc2Cl)CC1 | · | 11µM* | 37 | · | · | ·
CCn1cc(C(=O)NCC(C)C)c(=O)c2cc(F)c(N3CCN(C(=O)c4ccco4)CC3)cc21 | 22% | ? | 6 | -2 | 4.1µM* | -4
O[C@@H]1CO[C@H]2[C@@H]1OC[C@@H]2O | -8% | · | · | · | 6% | ·
O=C(Nc1nc(-c2ccc(S(=O)(=O)N3CCCCCC3)cc2)cs1)c1ccccc1 | 1% | ? | -73* | -5 | · | -4
COc1cc(-c2noc(C)c2C(=O)NCCc2ccccc2)cc(OC)c1OC | · | -2% | 25 | · | · | ·
COc1ccc(OC)c(-c2csc(NC(=O)Cc3cc(OC)c(OC)c(OC)c3)n2)c1 | -21% | 11µM* | -37 | -6 | ? | 4
COc1ccc2[nH]c3c(c2c1)CCN1C(=O)C(CC(=O)NCc2ccco2)C[C@H](C(=O)N2CCCCC2)[C@@]31CCc1ccccc1 (some centres not stated) | · | 0.56µM* | -34 | · | · | ·
O=C(O)c1cc(N=Nc2ccc(-c3ccc(N=Nc4ccc(O)c(C(=O)O)c4)cc3)cc2)ccc1O | · | · | · | 12 | · | 26*
Cc1noc(/C=C/N(C)C)c1S(=O)(=O)N1CCN(c2ccc(F)cc2)CC1 | ? | -7% | -62* | -5 | 15% | 1
CC/C(=N\NC(=O)c1c(C)nc2ccccn12)c1ccccc1 | ? | -21% | -1 | 1 | 9% | -5
N#Cc1ccc(C[C@H](C(=O)O)N2C(=O)c3ccc(C(=O)O)cc3C2=O)cc1 | 2% | · | · | -6 | 6% | -3
CCOC(=O)c1ccc(NC(=O)CSc2nc3ncc(Br)c(C)c3[nH]2)cc1 | · | · | -12 | · | · | ·
COc1cccc(NC(=O)CSC2=C(C#N)C(c3ccco3)C3=C(CCCC3=O)N2)c1 (configuration not stated) | 134% | ? | 46 | 36* | -21% | 92*
O=C(Nc1ccon1)c1csc2c1CCCC2 | · | ? | 70 | 2 | 4% | 30
SMILES | Pf growth 96h | HCV inh | HCMV antiviral | CHX counter | Pf growth 48h | Shiga toxin inh
Cc1ccc2c(COC(=O)C3CC(=O)N(c4ccc5c(c4)OCCO5)C3)cc(=O)oc2c1 (configuration not stated) | · | -1% | -27 | · | · | ·
C=Cc1ccc(Cn2c(=O)cc(C)c3c(C)nn(-c4ccccc4)c32)cc1 | · | · | 2 | · | · | ·
CCCCOC(=O)Nc1nc2ccc([N+](=O)[O-])cc2s1 | 26% | 13% | -29 | 10 | ? | 12
Nc1cc(C(=O)O)ccc1N1CCCCCC1 | · | 5.6µM* | 28 | -3 | 21% | -17
COc1ccc(NC(=O)c2cc3c(=O)n(Cc4cccnc4)ccc3nc2C)c(OC)c1 | · | · | -5 | · | · | ·
Cn1c(SCC(=O)N2CCOCC2)nnc1-c1ccncc1 | 6% | 0% | ? | -2 | 12% | -21
COc1cc(CCC(=O)OCC(=O)Nc2sccc2C(N)=O)cc(OC)c1OC | 18% | 13µM* | -16 | · | 0% | ·
COc1ccccc1NC(=O)N1CC(=O)N2[C@H](CO)[C@@H](c3ccc(Br)cc3)[C@H]2C1 | · | · | 3 | · | · | ·
Cc1nc2ccc(NC(=O)COc3ccccc3)cc2s1 | 63% | 0% | -19 | 23* | 57% | 33
CC1CCN(S(=O)(=O)c2ccc(C(=O)Nc3sc4c(c3C(N)=O)CC(C)(C)NC4(C)C)cc2)CC1 | · | · | -9 | · | · | ·
CCOC(=O)C1(CCCc2ccccc2)CCN(C(=O)C2=C(C)OCCO2)CC1 | 13% | ? | -69* | 0 | ? | 13
CC(=O)c1c(O)n(-c2cccc(Cl)c2)c(=O)[nH]c1=O (tested in a mixture with another compound) | -36% | 2% | 6 | 2 | 0% | -4
Cc1ccc(CNC(=O)C(C)n2nc(C)n3c(cc4sccc43)c2=O)cc1 (configuration not stated) | · | · | 7 | · | · | ·
CC(C)=CCOc1ccc2c(C)c(CC(=O)N3C[C@H]4C[C@@H](C3)c3cccc(=O)n3C4)c(=O)oc2c1C | 9.3µM* | -12% | -9 | 1 | ? | -1
CCCn1c2ccccc2c2cnn(CC(=O)NCCCN3CCCCC3)c(=O)c21 | ? | -10% | -24 | -2 | -9% | -7
Cc1ccc(-c2nc3n(n2)C(=O)CC(c2ccc(Cl)cc2)S3)cc1 (configuration not stated) | · | · | 11 | · | · | ·
CO/N=C/C(C#N)=C/c1ccc(OC)cc1 | 86% | 6% | -28 | 43* | 48% | 61*
N#Cc1ccccc1S(=O)(=O)N1CCN(CC(=O)NCC2(N3CCOCC3)CCCCC2)CC1 | 10µM* | 1% | 0 | · | ? | ·
CCOC(=O)c1c(NC(=O)c2cc(-c3ccc(Cl)s3)nc3ccccc23)sc(C(N)=O)c1C | -4% | 9% | -25 | -4 | 8% | 10
Cc1cc(NC(=O)CSc2nc3c([nH]c4ccccc43)c(=O)n2-c2cccc(Cl)c2)no1 | · | · | 34 | · | · | ·
Cc1ccc(C)c(NC(=O)C(Sc2nc3ccccc3c(=O)n2CC(C)C)c2ccccc2)c1 (configuration not stated) | 2.6µM* | -15% | -24 | -3 | 3.7µM* | 20
CC(C)(C)c1nc(N2CCN(C(=O)c3ccco3)CC2)c2nnn(Cc3ccccc3Cl)c2n1 | · | ? | -2 | -3 | 1.7µM* | 3
Cc1cn(CC(=O)NCCc2c[nH]c3ccccc23)c(=O)[nH]c1=O | · | 7% | 17 | · | · | ·
O=C(COc1ccc2ccc(=O)oc2c1)Nc1cccnc1 | 6% | 1% | 0 | -1 | 11% | -1

High-throughput results (PubChem BioAssay)
